# Screening data: PubChem BioAssay, several laboratories
# The list is not random: actives were taken first. Their share in the collection is about 6.2%.
# AHR activator = activates the human aryl hydrocarbon receptor; activation, % at 5 µM; P35869; 320,000 compounds, 2.5% hits; AID 2796; AHR-responsive luciferase reporter cells, luminescence; in the data active means activation above about 47%;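 further: 0% = vehicle wells and 100% = reference agonist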
# NTR1 agonist = activates human neurotensin receptor 1. P30989. NTR1-U2OS beta-arrestin-GFP spot imaging, agonist mode. activation, % at 20 µM. 330,000 compounds, 0.17% hits. AID 493036;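 active means activation at or above 40% of the spot to cytoplasm intensity ratio, with at least 20 cells analyzed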;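 further: 0% = DMSO without peptide and 100% = 100 nM NTR1 peptide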
# Target sequence (P30989 whole entry, looked up): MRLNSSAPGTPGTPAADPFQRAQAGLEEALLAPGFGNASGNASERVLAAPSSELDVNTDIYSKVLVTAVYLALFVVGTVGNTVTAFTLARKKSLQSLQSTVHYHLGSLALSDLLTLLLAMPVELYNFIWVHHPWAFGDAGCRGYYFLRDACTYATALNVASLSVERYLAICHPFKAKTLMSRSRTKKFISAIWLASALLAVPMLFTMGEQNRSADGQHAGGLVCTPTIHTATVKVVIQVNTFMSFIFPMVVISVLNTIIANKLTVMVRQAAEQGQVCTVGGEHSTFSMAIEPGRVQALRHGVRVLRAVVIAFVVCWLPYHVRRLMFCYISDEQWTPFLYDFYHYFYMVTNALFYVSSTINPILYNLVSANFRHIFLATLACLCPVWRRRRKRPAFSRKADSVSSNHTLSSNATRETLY
# AI-2 QS modul = modulators of Vibrio harveyi AI-2 quorum sensing system; Vibrio harveyi JMH597 AI-2 luminescence/OD600 ratio, 9 h; stronger effect = lower value; strain lacks LuxN and CqsS sensors; 0 = neutral-control median; activity change, % at 7.5 µM; 300,000 compounds, 0.4% hits; in the data active means activity change below about -75%, passing the limit was not always enough;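 further: luminescence divided by OD600 gain over 9 h not by final OD600 alone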
# GRIN3A LBD mod = NR3A (human) ligand-binding domain modulation | NR3A LBD differential scanning fluorimetry, Tm shift; 0% = protein alone, 100% = glycine-bound protein | Tm shift relative to glycine control, % at 25 µM | 340,000 compounds, 2.5% hits;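 active means melting temperature shift of at least 10% of the positive control shift, at one fixed dose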
# H9c2 protect = myocardial damage modulation in H9c2 cells; 360,000 compounds, 0.63% hits; protection from H2O2 cell death, % at 20 µM; H9c2 cardiomyocytes, H2O2 injury protection, ATPLite, 2 h;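 active means compounds giving at least 50% protection of heart cells from peroxide-induced death in the single-dose screen, raw or plate-pattern-corrected value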;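 further: 0% = DMSO wells with peroxide and 100% = DMSO wells without peroxide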
# Mot1-301 SUMO = inhibitors of SUMOylation pathway: yeast Mot1-301 growth rescue. S. cerevisiae Mot1-301 growth rescue, ATP luminescence, 38.5C; percent above DMSO median, 100 means doubled. growth rescue, % at 18.8 µM. 320,000 compounds, 1% hits. AID 2716;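 active means every valid replicate shows activation above 250% relative to neutral control wells; inactive means the rest, any valid replicate at or below 250%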;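 further: OY570 slx delta 5 strain wells were the positive control but not used for scaling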
# Starred values were filed as active, the others as inactive; . = not tested or not shown.
SMILES,AHR activator,NTR1 agonist,AI-2 QS modul,GRIN3A LBD mod,H9c2 protect,Mot1-301 SUMO
COc1ccc(S(=O)(=O)N2CCOC23CCN(S(=O)(=O)c2ccccc2)CC3)cc1,1.1,-1.0,15.3,4.4,-6.1,-1.0
CNC(=O)C1CCN(S(=O)(=O)c2c(C)noc2/C=C/c2ccc(C)cc2)CC1,1.1,-4.2,21.3,79.3*,-7.7,12.7
O=C(O)Cn1c(-c2ccccc2)cc2ccccc21,12.8,-1.9,3.8,-0.9,5.8,2.7
COc1ccc(-n2ccnc2SCC(=O)NC2CCCC2)cc1,0.2,1.4,.,0.3,8.9,1.1
CN(/N=C/c1ccc(O)cc1O)c1nc(-c2ccccc2)cc(-c2ccccc2)n1,13.3,10.3,32.9,22.2*,-22.2,39.2
O=C(Cc1ccc(Cl)cc1)Nc1ncc([N+](=O)[O-])s1,.,.,29.1,-7.1,-27.2,.
CC1Nc2ncnc(N3CCN(c4ccccc4)CC3)c2N(Cc2ccc(Cl)cc2)C1=O (stereo not given),1.5,10.9,2.4,-5.0,60.9*,-20.5
COc1ccc(NC(=O)CCCNC(=O)c2ccc(Cl)cc2)cc1OC,5.2,-0.7,25.4,0.6,7.7,-7.0
COc1ccc(OCc2nnc(SCC(=O)NC3CCCCC3)o2)cc1,2.9,-1.3,21.3,-3.0,-4.6,-13.5
Cc1ccc(NC(=O)c2ccc(Cn3cc(Br)cn3)o2)cc1,59.5*,-1.1,14.7,0.3,-24.4,-6.2
Cn1ccc(C(=O)N/N=C/c2c[nH]c3ccccc23)n1,42.1,-1.6,4.6,-0.8,-10.0,9.6
CN1CCN(C(c2ccc(Br)cc2)c2cc(Cl)c3cccnc3c2O)CC1 (stereo not given),9.9,19.7,-141.2*,33.8*,-14.7,268.0
Cc1cccc(-c2cc3nc4c(c(N5CCC6(CC5)OCCO6)n3n2)CCCC4)c1,0.6,16.0,.,15.3*,-2.8,157.8
O=C(Nc1nc(-c2ccccc2)ns1)c1cccs1,105.6*,-1.4,18.3,18.9*,-4.8,41.0
Nc1c(Cl)cnc(C(Cl)(Cl)Cl)c1Cl,66.8*,1.2,-20.8,0.8,-10.9,.
O=C(Nc1nccs1)c1cn(-c2ccccc2)nc1-c1ccccc1,16.6,4.3,12.9,-2.8,22.8,0.4
CCOc1cc(N2CCOCC2)c(OCC)cc1NC(=O)COC(=O)CCOc1cc(C)ccc1C,0.1,2.7,17.0,3.5,-3.4,-1.1
Cc1ccc(CNC(=O)COc2ccc(S(=O)(=O)N3CCOCC3)cc2)cc1,0.2,-0.6,19.7,10.1*,-5.0,-5.7
CC1C(=O)N(Cc2cn(CCC3OCCO3)nn2)CCS(=O)(=O)N1Cc1ccc(-c2ccc(Cl)cc2)cc1 (stereo not given),.,.,.,.,-6.4,.
COc1ccc(NC(=O)c2ccc(NC(=O)CN3CCN(c4ccc(O)cc4)CC3)cc2)cc1,.,.,.,17.2*,0.3,.
Cc1ccc(N=Nc2ccc3ccccc3c2O)cc1,52.6*,3.4,0.4,-8.0,-17.5,-12.9
COc1ccc(Cc2nnc(SCC(=O)NC3CCCC3)o2)cc1,1.8,1.7,15.1,18.7*,-2.8,-1.7
COc1ccc(-c2sc3ccc(N4CCOCC4)cc3c2C#CCO)cc1,24.7,13.7,.,-13.3,-8.7,-2.0
O=C(N/N=C/c1ccc(Cl)c([N+](=O)[O-])c1)c1cc(-c2ccccc2)nc2ccccc12,-0.3,0.4,12.1,8.1,1.3,40.7
C=CCn1c(CNc2ccccc2)nnc1SCC(=O)N/N=C/c1ccccc1O,-1.3,-0.6,46.1,-0.3,62.6*,10.8
SMILES,AHR activator,NTR1 agonist,AI-2 QS modul,GRIN3A LBD mod,H9c2 protect,Mot1-301 SUMO
COc1ccc(OC)c2c1sc(=NC(=O)c1cccc(N3C(=O)CCC3=O)c1)n2C,70.0*,8.2,14.4,-23.4,-0.3,11.5
CC(C)(C)N(Cc1ccccc1)C(=O)CN1C(=O)NC2(CCCCCC2)C1=O,-1.6,3.6,.,0.2,-3.2,-2.3
CCC(=O)N(Cc1ccc(C)cc1)Cc1cc2cc3c(cc2[nH]c1=O)OCO3,17.2,-0.7,26.1,-2.0,6.3,10.4
Cc1cccc(COc2ccc(/C=N/NC(=O)c3nnn(-c4nonc4N)c3COc3ccc(F)cc3)cc2)c1,2.9,10.3,24.5,25.2*,-2.0,160.4
COc1ccccc1C(=O)Nc1nnc(S(=O)(=O)N2CCCCCC2)s1,-6.1,-1.9,9.3,-13.8,-12.0,336.7*
O=C(CN1C(=O)COc2ccccc21)NCCCN1CCCCC1,-0.7,0.4,12.7,-0.2,6.1,3.6
CCOc1ccc2nc(NC(=O)COC)sc2c1,10.8,0.1,39.7,-0.6,-9.9,39.1
